Common to all, as to set-up: scale not given: direction of the effect not stated beside the values
Test [1] has as its target Protein translocase subunit SecA (Escherichia coli (strain K12)) (UniProt P10408). In words: Assay to Identify E. coli SecA ATPase Inhibitors. It counts as functional. The settings on record: 30 µM.
Test [2] addresses T1, Ubiquitin-activating enzyme e1, putative (Leishmania donovani (strain BPK282A1)) (UniProt E9BSI1).
T1 sequence (whole entry): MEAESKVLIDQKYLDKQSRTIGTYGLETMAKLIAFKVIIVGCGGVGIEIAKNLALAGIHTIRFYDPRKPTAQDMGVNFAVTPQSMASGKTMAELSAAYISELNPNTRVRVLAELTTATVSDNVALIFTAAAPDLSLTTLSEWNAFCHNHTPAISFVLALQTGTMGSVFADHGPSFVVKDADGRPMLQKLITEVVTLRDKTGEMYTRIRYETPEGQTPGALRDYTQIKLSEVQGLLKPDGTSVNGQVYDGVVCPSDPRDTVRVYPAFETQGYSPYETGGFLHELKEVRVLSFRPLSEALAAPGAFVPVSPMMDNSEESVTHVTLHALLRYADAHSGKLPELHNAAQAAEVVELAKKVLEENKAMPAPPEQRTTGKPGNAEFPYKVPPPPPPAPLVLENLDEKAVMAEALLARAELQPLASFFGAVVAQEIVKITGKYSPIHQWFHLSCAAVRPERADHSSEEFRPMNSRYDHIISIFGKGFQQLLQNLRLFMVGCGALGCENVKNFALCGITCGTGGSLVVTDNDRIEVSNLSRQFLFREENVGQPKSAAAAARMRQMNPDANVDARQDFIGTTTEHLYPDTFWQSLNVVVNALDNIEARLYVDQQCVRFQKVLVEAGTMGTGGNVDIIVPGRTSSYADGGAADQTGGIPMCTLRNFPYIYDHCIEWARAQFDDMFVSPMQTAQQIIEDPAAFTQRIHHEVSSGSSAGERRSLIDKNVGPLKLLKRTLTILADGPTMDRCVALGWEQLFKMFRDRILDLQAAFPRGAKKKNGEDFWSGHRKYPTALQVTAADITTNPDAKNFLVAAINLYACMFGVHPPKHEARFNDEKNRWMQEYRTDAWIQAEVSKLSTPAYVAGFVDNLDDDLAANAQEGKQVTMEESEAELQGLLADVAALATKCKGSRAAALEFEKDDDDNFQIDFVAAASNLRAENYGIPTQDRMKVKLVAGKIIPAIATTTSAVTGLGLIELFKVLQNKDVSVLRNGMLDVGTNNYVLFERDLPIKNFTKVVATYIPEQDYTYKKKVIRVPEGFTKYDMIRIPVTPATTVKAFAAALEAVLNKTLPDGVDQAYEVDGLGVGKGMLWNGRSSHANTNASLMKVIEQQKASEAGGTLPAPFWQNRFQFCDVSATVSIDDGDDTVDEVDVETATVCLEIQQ
In words: Leishmania donovani Ubiquitin Activating Enzyme (LdE1). Type of test: functional. The settings on record: 30 µM.

Test [3] deals with AMP-activated protein kinase, AMPK (Homo sapiens) (UniProt P54646+O43741+P54619+Q9UGJ0+Q9Y478+Q13131+Q9UGI9). In words: AMP-dependent Kinase enzyme assay. An in vitro enzyme assay that detects ADP turnover that is directly proportional to AMPK activity. This uses naive AMPK that is activated during the assay with MK-8722. Type of test: functional. Conditions: 30 µM.
Test [4] has as its target Sialic acid-binding Ig-like lectin 9 (Homo sapiens) (UniProt Q9Y336). Kind of test: Hs-Siglec9 ALPHAscreen SOP 20170721. Conditions: 10 µM. A general note: In Alpha technology, singlet oxygen from a donor bead excites a nearby acceptor bead.
Test [5] deals with Trypanosoma cruzi. Kind of test: Trypanosoma cruzi phosphomannomutase and mannose-1-phosphate guanylyltransferase assay. Type of test: functional. Conditions: 10 µM.
The target in test [6] is T2, Arginase-2, mitochondrial (Homo sapiens) (UniProt P78540).
T2 sequence (whole entry): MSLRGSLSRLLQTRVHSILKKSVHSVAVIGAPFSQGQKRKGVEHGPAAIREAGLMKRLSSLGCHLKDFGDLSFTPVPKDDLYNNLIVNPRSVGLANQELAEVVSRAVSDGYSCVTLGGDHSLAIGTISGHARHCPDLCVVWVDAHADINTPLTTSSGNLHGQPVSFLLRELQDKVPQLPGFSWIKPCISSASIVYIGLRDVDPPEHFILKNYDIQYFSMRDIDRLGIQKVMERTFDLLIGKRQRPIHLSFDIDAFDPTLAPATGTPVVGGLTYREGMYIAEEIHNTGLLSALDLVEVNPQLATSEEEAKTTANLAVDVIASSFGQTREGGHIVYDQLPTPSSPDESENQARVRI
Kind of test: in vitro enzyme assay to detect the production of urea directly proportional to the activity of Arginase II. Further: in the data most compounds retested in dose-response had high values. It counts as functional. The settings on record: 33.3 µM.

In test [7] the target is T3, Proteasome subunit beta (Trypanosoma cruzi) (UniProt O96673).
T3 sequence (whole entry): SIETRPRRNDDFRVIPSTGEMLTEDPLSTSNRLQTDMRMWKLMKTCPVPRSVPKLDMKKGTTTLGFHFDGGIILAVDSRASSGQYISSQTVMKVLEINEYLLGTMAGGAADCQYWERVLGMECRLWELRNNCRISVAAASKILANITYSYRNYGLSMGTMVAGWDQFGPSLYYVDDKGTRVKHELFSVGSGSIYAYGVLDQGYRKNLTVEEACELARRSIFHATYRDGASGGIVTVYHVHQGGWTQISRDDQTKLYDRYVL
Kind of test: Trypanosoma cruzi proteasome chymotrypsin-like activity (TcProtChymo) assay. Further: in the data most compounds retested in dose-response had high values. Type of test: functional. The settings on record: 9.37 µM.

The species named for test [8] is Homo sapiens. Kind of test: To identify inhibition of the IFN signalling (Jak-Stat) pathway via expression of an eGFP reporter gene under the control of an IFN-stimulated response element (ISRE) containing MxA promoter. The settings on record: 30 µM. It counts as functional. A general note: In a reporter assay the amount or activity of a reporter protein is the signal.

Test [9] has as its target T4, Tyrosyl-tRNA synthetase, putative (Trypanosoma cruzi (strain CL Brener)) (UniProt Q4DSP6).
T4 sequence (whole entry): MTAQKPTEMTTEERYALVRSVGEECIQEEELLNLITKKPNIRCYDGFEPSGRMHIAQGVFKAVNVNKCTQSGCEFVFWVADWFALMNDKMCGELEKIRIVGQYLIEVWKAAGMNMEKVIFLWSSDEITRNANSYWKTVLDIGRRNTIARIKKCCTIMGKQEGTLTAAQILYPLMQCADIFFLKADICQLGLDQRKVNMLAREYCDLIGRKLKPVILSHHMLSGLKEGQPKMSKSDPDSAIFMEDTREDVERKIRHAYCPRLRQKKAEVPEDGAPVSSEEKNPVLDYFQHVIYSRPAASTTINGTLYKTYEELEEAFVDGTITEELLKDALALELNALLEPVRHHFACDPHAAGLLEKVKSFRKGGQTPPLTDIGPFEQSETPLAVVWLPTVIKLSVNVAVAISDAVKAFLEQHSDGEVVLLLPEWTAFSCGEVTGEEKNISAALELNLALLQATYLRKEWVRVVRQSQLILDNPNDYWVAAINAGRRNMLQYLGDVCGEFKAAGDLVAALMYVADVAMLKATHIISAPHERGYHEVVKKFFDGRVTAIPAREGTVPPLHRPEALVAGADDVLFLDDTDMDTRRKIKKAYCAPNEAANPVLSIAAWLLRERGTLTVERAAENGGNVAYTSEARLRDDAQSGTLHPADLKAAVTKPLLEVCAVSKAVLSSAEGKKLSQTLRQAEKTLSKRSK
In words: Trypanosoma cruzi tyrosyl tRNA synthetase (TcYRS) _High Tyrosine SOP. Further: in the data most compounds retested in dose-response had high values. Type of test: functional. The settings on record: 30 µM.

Test [10] has as its target T4, Tyrosyl-tRNA synthetase, putative (Trypanosoma cruzi (strain CL Brener)). Kind of test: Trypanosoma cruzi tyrosyl tRNA synthetase (TcYRS) SOP. It counts as functional. Conditions: 30 µM.
For test [11], the target named is Chromo domain-containing protein 1 (Saccharomyces cerevisiae (strain ATCC 204508 / S288c) (Baker's yeast)) (UniProt P32657). Kind of test: ScCHD-1 Enzyme Inhibition Assay. Further: in the data most compounds retested in dose-response had high values. Type of test: functional. Conditions: 30 µM.

In ChEMBL document CHEMBL3988442, “University of Dundee, Small-Polar-MMV Screening Library” (2021) one finds Percent Effect data, which are given here for eight compounds.

The structures appear in SMILES notation. For some of these results: Potency and affinity values are given separately.

Sequence of Protein translocase subunit SecA (Escherichia coli (strain K12)) (P10408 whole entry): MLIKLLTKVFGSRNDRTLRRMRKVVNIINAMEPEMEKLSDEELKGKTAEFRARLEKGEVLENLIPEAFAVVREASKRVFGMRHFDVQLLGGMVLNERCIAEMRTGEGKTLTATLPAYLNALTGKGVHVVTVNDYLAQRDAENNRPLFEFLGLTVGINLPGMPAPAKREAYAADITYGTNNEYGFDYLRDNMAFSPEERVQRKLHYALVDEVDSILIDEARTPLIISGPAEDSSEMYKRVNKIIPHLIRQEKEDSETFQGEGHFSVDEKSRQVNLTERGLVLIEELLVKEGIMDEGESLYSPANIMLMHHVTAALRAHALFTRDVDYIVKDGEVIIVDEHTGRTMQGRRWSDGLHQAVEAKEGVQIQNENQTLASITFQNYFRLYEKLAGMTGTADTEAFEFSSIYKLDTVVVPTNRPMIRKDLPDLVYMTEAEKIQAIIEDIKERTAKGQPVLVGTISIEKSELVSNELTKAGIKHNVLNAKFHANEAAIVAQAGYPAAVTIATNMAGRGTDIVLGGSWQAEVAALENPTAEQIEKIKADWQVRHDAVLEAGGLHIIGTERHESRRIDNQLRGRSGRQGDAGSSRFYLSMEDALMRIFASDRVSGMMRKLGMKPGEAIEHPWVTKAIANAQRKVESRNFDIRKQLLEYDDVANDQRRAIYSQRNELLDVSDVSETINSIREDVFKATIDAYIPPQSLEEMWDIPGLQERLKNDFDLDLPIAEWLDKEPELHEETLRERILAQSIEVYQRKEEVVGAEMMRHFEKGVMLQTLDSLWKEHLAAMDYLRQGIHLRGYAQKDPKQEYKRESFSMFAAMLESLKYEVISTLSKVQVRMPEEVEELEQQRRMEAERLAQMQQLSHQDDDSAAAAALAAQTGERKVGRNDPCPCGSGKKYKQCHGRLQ
Sequence of Chromo domain-containing protein 1 (Saccharomyces cerevisiae (strain ATCC 204508 / S288c) (Baker's yeast)) (P32657 whole entry, the tested form may be a part): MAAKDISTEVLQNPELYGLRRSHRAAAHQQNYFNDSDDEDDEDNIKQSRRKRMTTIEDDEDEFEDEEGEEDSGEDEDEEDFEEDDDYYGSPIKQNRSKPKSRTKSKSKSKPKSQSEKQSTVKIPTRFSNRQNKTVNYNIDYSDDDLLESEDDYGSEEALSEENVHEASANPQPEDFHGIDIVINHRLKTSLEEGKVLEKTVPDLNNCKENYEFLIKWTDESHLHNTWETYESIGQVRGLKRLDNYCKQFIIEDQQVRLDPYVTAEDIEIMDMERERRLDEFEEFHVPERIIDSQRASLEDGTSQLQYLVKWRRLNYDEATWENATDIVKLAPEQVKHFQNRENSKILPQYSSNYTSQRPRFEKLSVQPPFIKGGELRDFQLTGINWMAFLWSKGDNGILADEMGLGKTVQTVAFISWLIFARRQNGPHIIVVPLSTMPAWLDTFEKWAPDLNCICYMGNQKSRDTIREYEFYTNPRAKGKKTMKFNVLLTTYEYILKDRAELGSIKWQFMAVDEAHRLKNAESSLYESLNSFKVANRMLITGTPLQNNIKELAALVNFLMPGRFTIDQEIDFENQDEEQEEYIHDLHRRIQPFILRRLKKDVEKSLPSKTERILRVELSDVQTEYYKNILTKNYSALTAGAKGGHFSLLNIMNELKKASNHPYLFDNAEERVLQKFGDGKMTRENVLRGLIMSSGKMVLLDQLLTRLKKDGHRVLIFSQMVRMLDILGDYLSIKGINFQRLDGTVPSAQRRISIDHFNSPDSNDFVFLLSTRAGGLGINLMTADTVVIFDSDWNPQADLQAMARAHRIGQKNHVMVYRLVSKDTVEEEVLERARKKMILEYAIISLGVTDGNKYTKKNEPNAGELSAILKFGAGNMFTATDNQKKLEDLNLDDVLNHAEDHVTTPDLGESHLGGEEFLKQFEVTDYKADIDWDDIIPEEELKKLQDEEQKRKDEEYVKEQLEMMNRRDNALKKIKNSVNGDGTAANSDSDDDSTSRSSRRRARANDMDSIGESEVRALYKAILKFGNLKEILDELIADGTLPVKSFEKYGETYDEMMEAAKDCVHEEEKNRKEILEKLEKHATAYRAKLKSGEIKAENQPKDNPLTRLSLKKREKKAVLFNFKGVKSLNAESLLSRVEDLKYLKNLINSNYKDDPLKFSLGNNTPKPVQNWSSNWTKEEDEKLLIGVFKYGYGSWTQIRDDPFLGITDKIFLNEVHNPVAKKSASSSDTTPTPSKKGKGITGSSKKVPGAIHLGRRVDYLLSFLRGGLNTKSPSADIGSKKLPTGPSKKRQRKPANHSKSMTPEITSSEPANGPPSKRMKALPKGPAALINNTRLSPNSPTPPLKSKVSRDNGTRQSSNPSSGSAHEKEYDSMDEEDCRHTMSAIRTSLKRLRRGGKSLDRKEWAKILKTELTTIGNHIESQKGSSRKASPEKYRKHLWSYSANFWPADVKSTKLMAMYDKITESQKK
Sequence of Sialic acid-binding Ig-like lectin 9 (Homo sapiens) (Q9Y336 whole entry): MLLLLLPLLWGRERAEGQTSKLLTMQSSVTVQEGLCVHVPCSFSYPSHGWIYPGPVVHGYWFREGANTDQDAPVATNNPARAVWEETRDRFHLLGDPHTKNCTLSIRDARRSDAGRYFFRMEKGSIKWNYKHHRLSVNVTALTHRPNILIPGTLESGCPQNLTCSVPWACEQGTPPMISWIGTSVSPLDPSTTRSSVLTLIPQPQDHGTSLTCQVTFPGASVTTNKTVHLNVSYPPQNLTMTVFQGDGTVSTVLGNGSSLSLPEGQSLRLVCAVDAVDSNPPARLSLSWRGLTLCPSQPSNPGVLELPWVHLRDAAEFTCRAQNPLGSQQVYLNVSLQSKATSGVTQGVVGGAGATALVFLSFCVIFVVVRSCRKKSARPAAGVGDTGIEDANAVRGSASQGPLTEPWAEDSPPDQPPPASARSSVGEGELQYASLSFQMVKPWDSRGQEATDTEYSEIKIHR

Regarding `O=C1CCc2cc(C(=O)NCc3ccc(-n4cncn4)nc3)ccc2N1`, the Percent Effect is -8% in [1]; 8.11% in test [2]; -0.201% in test [3]; 4.21% in test [4]; -5.19% in test [5]; 0.802% in [6]. The Percent Effect in test [7] was -4.68%; in [8], 10.4%; in [9] it was 4.43%; in test [10] it was 1.24%; in test [11] it was 23.8%.
`Cn1cccc1C(=O)N1CC[C@H]2C[C@@H](c3ccncn3)O[C@@H]2C1`: the Percent Effect in [1] is -5.79%; in test [2] it was 13.5%; in test [3], 3.37%; in [4], -2.88%; in test [5], -0.684%; in test [6], 6.69%. Also, the Percent Effect is 14.6% in [7]; 2.31% in test [8]; 4.32% in test [9]; 5.13% in test [10]; -0.0971% in test [11].
In the case of `CC(C)C(=O)NCC(=O)N(C)C1CCCN(C2Cc3ccccc3C2)C1` (stereo not drawn), the Percent Effect in test [1] is 0.272%; in test [2] it was 8.11%; in test [3], -4.7%; in [4] it was 3.43%; in test [5], -3.48%; in [6], 0.476%. Moreover, the Percent Effect is 14.3% in test [7]; 11.7% in [8]; -1.59% in test [9]; -26.8% in test [10]; -2.54% in [11].
As to `COc1c(C2CCCN2C(=O)c2csc(C(C)C)n2)c(C)nn1C` (stereo not drawn), the Percent Effect in test [1] was -5.84%; in test [2], 5.2%; in [3], 2.93%; in [4], 11.7%; in [5], 0.187%; in test [6], 1.07%. Besides, the Percent Effect is -5.91% in test [7]; 8.75% in test [8]; 3.88% in test [9]; 9.76% in test [10]; 0.696% in test [11].
Take `CC(C)(C)SCCCC(=O)N1CCC(Nc2cccnn2)CC1`: the Percent Effect is -1.17% in test [1]; -2.7% in test [2]; -6.83% in [3]; 13.1% in test [4]; 0.283% in test [5]; -1.6% in test [6]. Also, the Percent Effect in [7] is -1.98%; in test [8] it was 8.77%; in test [9], 4.43%; in [10], 6.17%; in test [11], 0.803%.
Turning to `O=C(c1ccncc1)N1CCCn2c(CN3CCCCC3)nnc2C1`, the Percent Effect was -3.23% in [1]; 2.67% in test [2]; 9.49% in test [3]; 2.61% in test [4]; 4.13% in test [5]; -5.36% in [6]. Also, the Percent Effect in [7] is 5.9%; in [8], -3.57%; in [9] it was 5.32%; in test [10], -1.28%; in test [11], 1.13%.
For `COc1cc(C(=O)Nc2nc(C)no2)ccc1C`, the Percent Effect in [1] is -6.11%; in test [2], 25.3%; in test [3], -1.3%; in test [4], -0.471%; in [5] it was 3.12%; in test [6], -4.56%. Also, the Percent Effect is 4.83% in test [7]; 33.2% in test [8]; 7.39% in [9]; 26.6% in test [10]; -8.84% in test [11].
Turning to `Cc1nc(N2CCCC2)ncc1-c1cc(O)nc(N2CCCC2)n1`, the Percent Effect in [1] is -4.52%; in [2] it was -1.33%; in test [3] it was 4.03%; in test [4], 6.18%; in [5] it was -4.13%; in test [6] it was -2.64%. Moreover, the Percent Effect is 7.76% in [7]; -0.506% in test [8]; 2.12% in test [9]; 0% in test [10]; -1.52% in test [11].
